Test results reported in PubChem BioAssay.

Target: PEG-3 (UniProt Q6IN02)
Assay: Peg3 promoter luciferase inhibitors, potency, dose response, cell-based, HeLa, CREF/GAPDH counter-screen panel (AID 624167)
Conditions: CREF/GAPDH counter-screens; HeLa PEG-Prom luciferase reporter, overnight, run 2, dose range 1, at 100 µM (top of the series) unless noted

Chain of PEG-3 (Q6IN02 whole entry, looked up): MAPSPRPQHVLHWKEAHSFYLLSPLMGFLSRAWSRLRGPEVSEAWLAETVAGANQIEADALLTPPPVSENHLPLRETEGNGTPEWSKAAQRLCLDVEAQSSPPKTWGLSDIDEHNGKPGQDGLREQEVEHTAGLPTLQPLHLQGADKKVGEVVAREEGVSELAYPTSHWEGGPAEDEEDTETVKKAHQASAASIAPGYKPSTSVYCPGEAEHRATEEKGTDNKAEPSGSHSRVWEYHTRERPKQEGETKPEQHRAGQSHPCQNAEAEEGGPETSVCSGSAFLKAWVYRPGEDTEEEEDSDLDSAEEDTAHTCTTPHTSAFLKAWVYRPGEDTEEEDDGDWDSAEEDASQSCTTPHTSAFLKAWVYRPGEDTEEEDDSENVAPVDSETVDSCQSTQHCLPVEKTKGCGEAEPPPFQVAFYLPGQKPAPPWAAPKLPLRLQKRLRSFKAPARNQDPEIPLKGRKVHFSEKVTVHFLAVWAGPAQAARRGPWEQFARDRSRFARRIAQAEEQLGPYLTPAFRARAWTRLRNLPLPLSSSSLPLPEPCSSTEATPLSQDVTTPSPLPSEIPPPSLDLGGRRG

Going from O=C(N/N=C/c1cccs1)c1n[nH]c2c1CCCC2 to C/C(=N\NC(=O)c1n[nH]c2c1CCC2)c1cccs1, the inhibition rises from 94.8% to 99.7%.

Compared with Cc1ccccc1OCC(O)CNC1CCC(NCC(O)COc2ccccc2C)CC1 (stereo not given), COc1ccc(N(C(=O)CCl)C(C(=O)NC2CCCCC2)c2cccnc2)cc1 (stereo not given) is higher in inhibition: 95.8% for the first, 102% for the second.

Going from c1cc2c(cc1C1=NNC(=NC3CC3)SC1)OCCO2 to O=C(NCCc1ccccc1F)c1ccc2c(c1)OCCO2, the inhibition rises from 99% to 102%.

Compared with CCOC(=O)c1cnc(Nc2nc3ccccc3o2)nc1C, CCc1ccc(C(=O)Nc2nc3ccccc3[nH]2)cc1 is higher in inhibition: 81.8% for the first, 97.2% for the second.

First: Cc1ccc2nc(NC(=O)c3ccccn3)sc2c1
Second: CCOc1ccc(NC(=O)c2ccccn2)cc1
The inhibition of the first is higher: 98.6% for the first, 91.5% for the second.

Going from CCOc1ccc(-c2ccc(SC)nn2)cc1 to COc1ccc(OCc2cccc(C(=O)O)c2)cc1, the inhibition rises from 92.5% to 102%.

Going from Cc1cccc(/C=N/Nc2ccc3ccccc3n2)c1 to C(=NNc1ccc2ccccc2n1)c1ccccn1, the inhibition rises from 101% to 102%.

CN1CCN(c2ccc(-c3ccc4ccccc4n3)cc2)CC1 and C(=NN1CCCCCC1)c1ccc2ccccc2n1 are the same in inhibition: 101% for the first, 101% for the second.

First: Cc1cc(C(=O)CN2C(=O)c3ccccc3S2(=O)=O)c(C)n1CC1CCCO1 (stereo not given)
Second: C=CCn1c(C)cc(C(=O)CN2C(=O)c3ccccc3S2(=O)=O)c1C
The inhibition of the first is higher: 99.2% for the first, 96.6% for the second.

Compared with O=C1c2cccc3cc([N+](=O)[O-])cc(c23)C(=O)N1CCN1CCCC1, O=c1c(Cl)c(N2CCCCC2)cnn1-c1nc2ccccc2[nH]1 is lower in inhibition: 99.1% for the first, 95% for the second.

Compared with Cc1cc(C(=O)COC(=O)c2ccccc2O)c(C)n1Cc1cccs1, COCCn1c(C)cc(C(=O)COC(=O)c2cccc(O)c2)c1C is lower in inhibition: 94.8% for the first, 91.3% for the second.

Going from CC(=O)c1cccc(-c2ccnc3c2CC(C(=O)Nc2cccc(NS(C)(=O)=O)c2)O3)c1 (stereo not given) to COc1cccc(NC(=O)c2nc(S(C)(=O)=O)ncc2Cl)c1, the inhibition rises from 65% to 101%.

First: COc1ccc(/C=C/c2nc3ccccc3n2C)cc1
Second: CC(=O)n1cc(N(C(=O)CCl)c2ccc(C)cc2)c2ccccc21
The inhibition of the first is lower: 97.5% for the first, 99% for the second.

First: CN(C)CCCN(C(=O)c1ccc(S(=O)(=O)N2CCc3ccccc3C2)cc1)c1nc2ccc(F)cc2s1
Second: O=C(CN1C(=O)c2ccccc2S1(=O)=O)c1ccc2c(c1)OCCCO2
The inhibition of the first is higher: 98.9% for the first, 98.8% for the second.

First: O=C(Cn1ncc(Cl)c(Cl)c1=O)N1CCc2ccccc21
Second: O=C(CCl)Nc1ccccc1Sc1ccc(Cl)cc1
The inhibition of the first is lower: 98.6% for the first, 98.7% for the second.

Going from C(=N\Nc1nc2ccccc2[nH]1)/c1ccccn1 to O=C(Nc1ccccn1)c1cc2ccccc2o1, the inhibition falls from 101% to 96.6%.

Compared with C=C1CC2(OC1=O)c1ccccc1CCc1ccccc12, Cc1ccccc1-c1nc(-c2ccccn2)no1 is lower in inhibition: 101% for the first, 92% for the second.

First: NC(C(=O)O)C1ON=C(Cl)C1O (stereo not given)
Second: OCC1OC(n2ccc3c(NO)ncnc32)C(O)C1O (stereo not given)
The inhibition of the first is lower: 43.8% for the first, 101% for the second.

CC1=CC2C(C(O)CC3(C)C2CC(C)C32OCOC23COCO3)C2(C)C/C(=C\O)C(=O)C=C12 (stereo not given) and CC(C)(C)C(=O)Nc1ccc(NC(=O)c2ccco2)nc1 are the same in inhibition: 101% for the first, 101% for the second.

Going from Cc1ccc(C(=O)Nc2ncc([N+](=O)[O-])s2)cc1 to C/C(=N/NC(=O)c1cc(C2CC2)[nH]n1)c1cccs1, the inhibition falls from 96.1% to 87.2%.

System: Rat fibroblasts (CREF)
Assay: as above
Conditions: CREF/GAPDH counter-screens; run 1, dose range 1, at 100 µM (top of the series)

Compared with O=C(N/N=C/c1cccs1)c1n[nH]c2c1CCCC2, C/C(=N\NC(=O)c1n[nH]c2c1CCC2)c1cccs1 is higher in inhibition: 96.4% for the first, 96.7% for the second.

First: Cc1ccccc1OCC(O)CNC1CCC(NCC(O)COc2ccccc2C)CC1 (stereo not given)
Second: COc1ccc(N(C(=O)CCl)C(C(=O)NC2CCCCC2)c2cccnc2)cc1 (stereo not given)
The inhibition of the first is higher: 98.1% for the first, 97.1% for the second.

Compared with c1cc2c(cc1C1=NNC(=NC3CC3)SC1)OCCO2, O=C(NCCc1ccccc1F)c1ccc2c(c1)OCCO2 is higher in inhibition: 99.2% for the first, 100% for the second.

First: CCOC(=O)c1cnc(Nc2nc3ccccc3o2)nc1C
Second: CCc1ccc(C(=O)Nc2nc3ccccc3[nH]2)cc1
The inhibition of the first is lower: 92% for the first, 98.4% for the second.

Going from Cc1ccc2nc(NC(=O)c3ccccn3)sc2c1 to CCOc1ccc(NC(=O)c2ccccn2)cc1, the inhibition rises from 94.5% to 97.1%.

First: CCOc1ccc(-c2ccc(SC)nn2)cc1
Second: COc1ccc(OCc2cccc(C(=O)O)c2)cc1
The inhibition of the first is higher: 97.5% for the first, 90.9% for the second.

Compared with Cc1cccc(/C=N/Nc2ccc3ccccc3n2)c1, C(=NNc1ccc2ccccc2n1)c1ccccn1 is higher in inhibition: 94.2% for the first, 99% for the second.

First: CN1CCN(c2ccc(-c3ccc4ccccc4n3)cc2)CC1
Second: C(=NN1CCCCCC1)c1ccc2ccccc2n1
The inhibition of the first is lower: 98.1% for the first, 101% for the second.

Cc1cc(C(=O)CN2C(=O)c3ccccc3S2(=O)=O)c(C)n1CC1CCCO1 (stereo not given) and C=CCn1c(C)cc(C(=O)CN2C(=O)c3ccccc3S2(=O)=O)c1C are the same in inhibition: 99.2% for the first, 99.2% for the second.

Going from O=C1c2cccc3cc([N+](=O)[O-])cc(c23)C(=O)N1CCN1CCCC1 to O=c1c(Cl)c(N2CCCCC2)cnn1-c1nc2ccccc2[nH]1, the inhibition rises from 80.3% to 100%.

Going from Cc1cc(C(=O)COC(=O)c2ccccc2O)c(C)n1Cc1cccs1 to COCCn1c(C)cc(C(=O)COC(=O)c2cccc(O)c2)c1C, the inhibition rises from 94.6% to 98.3%.

First: CC(=O)c1cccc(-c2ccnc3c2CC(C(=O)Nc2cccc(NS(C)(=O)=O)c2)O3)c1 (stereo not given)
Second: COc1cccc(NC(=O)c2nc(S(C)(=O)=O)ncc2Cl)c1
The inhibition of the first is lower: 30% for the first, 99.4% for the second.

First: COc1ccc(/C=C/c2nc3ccccc3n2C)cc1
Second: CC(=O)n1cc(N(C(=O)CCl)c2ccc(C)cc2)c2ccccc21
The inhibition of the first is higher: 100% for the first, 99.7% for the second.

Compared with CN(C)CCCN(C(=O)c1ccc(S(=O)(=O)N2CCc3ccccc3C2)cc1)c1nc2ccc(F)cc2s1, O=C(CN1C(=O)c2ccccc2S1(=O)=O)c1ccc2c(c1)OCCCO2 is higher in inhibition: 99% for the first, 99.7% for the second.

Going from O=C(Cn1ncc(Cl)c(Cl)c1=O)N1CCc2ccccc21 to O=C(CCl)Nc1ccccc1Sc1ccc(Cl)cc1, the inhibition rises from 96.2% to 99.4%.

Going from C(=N\Nc1nc2ccccc2[nH]1)/c1ccccn1 to O=C(Nc1ccccn1)c1cc2ccccc2o1, the inhibition rises from 93.7% to 99.4%.

Compared with C=C1CC2(OC1=O)c1ccccc1CCc1ccccc12, Cc1ccccc1-c1nc(-c2ccccn2)no1 is higher in inhibition: 95.7% for the first, 99.5% for the second.

First: NC(C(=O)O)C1ON=C(Cl)C1O (stereo not given)
Second: OCC1OC(n2ccc3c(NO)ncnc32)C(O)C1O (stereo not given)
The inhibition of the first is lower: -3.88% for the first, 95.4% for the second.

CC1=CC2C(C(O)CC3(C)C2CC(C)C32OCOC23COCO3)C2(C)C/C(=C\O)C(=O)C=C12 (stereo not given) and CC(C)(C)C(=O)Nc1ccc(NC(=O)c2ccco2)nc1 are the same in inhibition: 100% for the first, 100% for the second.

Going from Cc1ccc(C(=O)Nc2ncc([N+](=O)[O-])s2)cc1 to C/C(=N/NC(=O)c1cc(C2CC2)[nH]n1)c1cccs1, the inhibition rises from 85.9% to 95.4%.
